Over roughly 81,000 sequences, “one-hybrid fitness for binding NBS DNA” has its median near -0.1; the highest 2% begin near 0.36. Many of the other results were omitted from the sample, so the highest values are more common in it than they were.

The record followed here is a collection of fitness landscapes (doi:10.1016/j.celrep.2020.107928).

Sequences and labels used below:
B1: Caulobacter ParB omega fusion; a variant is named by its letters at X, in order, B8GW30 (parent)
chain: MESVVVGEPGMSEGRRGLGRGLSALLGEVDAAPAQAPGEQLGGSREAPIEILQRNPDQPRRTFREEDLEDLSNSIREKGVLQPILVRPSPDTAGEYQIVAGERAWRAAQRAGLKTVPIMVRELDDLAVLEIGIIENVQRADLNVLEEALSYKVLMEKFERTQENIAQTIGKSXSHVANXMRLLXLPDEVQSYLVSGELTAXHARAIAAAADPVALAKQIIEGGLSVRETEALARKAPNLSAGKSKGGRPPRVKDTDTQALESDLSSVLGLDVSIDHRGSTGTLTITYATLEQLDDLCNRLTRGI

This experiment covers variants of B1. The experiment in a line: one-hybrid fitness for binding NBS DNA (the Noc-binding site; scaled: cognate 1, non-cognate 0); higher = stronger binding. Particulars: with NBS DNA site. An outline of the steps: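 Bacterial one-hybrid selection in E. coli USO rpoZ- hisB- pyrF- with a HIS3 reporter carrying the site 19 bp from the promoter, screening Caulobacter ParB libraries with four specificity codons randomised (NNS). Cells grew 48 hours at 37°C on M9-minus-histidine plus 0.1 mM IPTG and 5 mM 3-AT. Plasmids before and after selection were Illumina-sequenced, three replicate libraries pooled, and variants under 10 reads dropped. Fitness is the log change in variant-to-wild-type read ratio, rescaled to cognate 1, non-cognate 0.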
ATGK: the “one-hybrid fitness for binding NBS DNA” value was at most 0.2. Next, YNLW: at most 0.2; DVCT: at most 0.2. As to DEDT, the “one-hybrid fitness for binding NBS DNA” value was at most 0.2. Under PSQV stands at most 0.2; under DYHC, at most 0.2. Under RKWK stands at most 0.2. Next, AQNL: at most 0.2. In the case of RRHN, the “one-hybrid fitness for binding NBS DNA” value is 0.331.

For RRHS, the “one-hybrid fitness for binding NBS DNA” value was found to be 0.681.

For RRHD, the “one-hybrid fitness for binding NBS DNA” value was at most 0.2. As to RRHK, the “one-hybrid fitness for binding NBS DNA” value came out at 0.267. Under RRHH stands 0.525. Under RRHP stands at most 0.2; under VSMF, at most 0.2. For the variant PDIW, the “one-hybrid fitness for binding NBS DNA” value is at most 0.2. Next, QRWA: 0.432; QSWA: at most 0.2; QRTA: 0.6. In the case of QITA, the “one-hybrid fitness for binding NBS DNA” value is at most 0.2. Under QRCA stands 0.609; under QIWA, at most 0.2. Turning to QSMA, the “one-hybrid fitness for binding NBS DNA” value is at most 0.2. Under QSTA stands 0.219. Under QHCA stands at most 0.2; under QCMA, 0.303. Under QRMA stands 0.549.

Regarding QACA, the “one-hybrid fitness for binding NBS DNA” value is at most 0.2. Under FHAS stands at most 0.2; under ENIG, at most 0.2.

Take LRKN: the “one-hybrid fitness for binding NBS DNA” value was at most 0.2. Next, PCWT: at most 0.2; QCIA: 0.25. For QRLA, the “one-hybrid fitness for binding NBS DNA” value amounted to 0.547.

In the case of QRRA, the “one-hybrid fitness for binding NBS DNA” value came to 0.674. In the case of QRSA, the “one-hybrid fitness for binding NBS DNA” value is 0.566.

As for QSSA, the “one-hybrid fitness for binding NBS DNA” value was at most 0.2. On to QSLA, for which the “one-hybrid fitness for binding NBS DNA” value was at most 0.2. Regarding QCLA, the “one-hybrid fitness for binding NBS DNA” value came to 0.304. Next, DRRA: at most 0.2. In the case of QRIA, the “one-hybrid fitness for binding NBS DNA” value turned out to be 0.436.

Turning to QRPA, the “one-hybrid fitness for binding NBS DNA” value is 0.207. For QWRA, the “one-hybrid fitness for binding NBS DNA” value was at most 0.2. Under QPSA stands at most 0.2; under TTVS, at most 0.2.

Take YHRS: the “one-hybrid fitness for binding NBS DNA” value is at most 0.2. Next, YKRY: at most 0.2; IDDD: at most 0.2. Next, SRTS: at most 0.2. Under TNTI stands at most 0.2; under CWVC, at most 0.2; under RTKL, at most 0.2. Turning to CLGT, the “one-hybrid fitness for binding NBS DNA” value is at most 0.2. Regarding QREA, the “one-hybrid fitness for binding NBS DNA” value turned out to be 0.288. Next, QRYA: 0.588. For QPYA, the “one-hybrid fitness for binding NBS DNA” value is at most 0.2.

With RATL, the “one-hybrid fitness for binding NBS DNA” value was at most 0.2.

AQRI: the “one-hybrid fitness for binding NBS DNA” value is at most 0.2. With VVMC, the “one-hybrid fitness for binding NBS DNA” value was at most 0.2.

As for QCCK, the “one-hybrid fitness for binding NBS DNA” value was at most 0.2. Next, QRPK: at most 0.2; QCSK: at most 0.2; QRSK: 0.396. Under QRCK stands 0.388. Under QSHK stands at most 0.2. Take QRRK: the “one-hybrid fitness for binding NBS DNA” value is 0.747. Next, QRHK: 0.432; QCHK: at most 0.2. Take QRWK: the “one-hybrid fitness for binding NBS DNA” value turned out to be 0.239. Next, QSSK: at most 0.2; QSCK: at most 0.2. YTTG: the “one-hybrid fitness for binding NBS DNA” value was at most 0.2. Under PILC stands at most 0.2. Next, GPWT: at most 0.2; TTST: at most 0.2.

Turning to PSAI, the “one-hybrid fitness for binding NBS DNA” value is at most 0.2.
